From PMC5540273 (PLoS ONE, 2017)

What was measured:
DMPK2 = tested on: T1, DMPK2
T1 construct: gene CDC42BPG

DRAK1 = tested on: T2, DRAK1
T2 construct: gene STK17A
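Further: kd values determined as follow-up on hits from a single-replicate KINOMEscan panel screen.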

Cc1ccc(NC(=O)c2ccc(Cl)cc2)cc1-c1ccc(C(=O)Nc2ccncc2)cc1 [GSK1398467]
Kd (CSF1R): 0.88 µM | Kd (DDR1): 0.71 µM | Kd (EPHA3): > 10 µM

CCn1c(-c2c(N)noc2C)nc2cnccc21 [SB-737856]
Kd (DMPK2): > 10 µM

Fc1ccc(-c2nc[nH]c2-c2ccncc2)cc1 [SB-217360]
Kd (CSNK1A1): 0.087 µM | Kd (CSNK1D): 0.041 µM | Kd (CSNK1E): 0.14 µM

COc1ccc(CSc2nnc(-c3ccc4c(c3)CCO4)o2)cc1
Kd (CLK4): 1.3 µM

Fc1ccc(-c2nc3n(c2-c2ccncc2)CCS3)cc1 [GI98581]
Kd (CSNK1A1): 0.26 µM | Kd (CSNK1D): 0.083 µM | Kd (CSNK1E): 0.18 µM | Kd (DMPK2): 1.2 µM

Cn1cncc1-c1cc2c(Nc3ccc(OCc4ccccc4)cc3)ncnc2cn1 [GW281179]
Kd (DRAK1): > 10 µM | Kd (EGFR): 0.01 µM

Cc1ccc(NC(=O)Nc2ccc(Cl)c(C(F)(F)F)c2)cc1-c1ccc(C(=O)Nc2ccncc2)cc1 [GSK1398470]
Kd (DDR1): 0.12 µM

Nc1nccc(-c2c(-c3ccc(F)cc3)ncn2C2CCN(Cc3ccccc3)CC2)n1 [SB-219980]
Kd (CSNK1A1): 0.041 µM | Kd (CSNK1D): 0.0075 µM | Kd (CSNK1E): 0.024 µM | Kd (DDR1): 0.14 µM

c1ccc(-c2ccnc3[nH]ccc23)cc1 [SB-693578]
Kd (CSNK1G1): > 10 µM

Cc1ccc(-c2nc(Nc3ccncc3)c3ccccc3n2)s1 [GSK189015]
Kd (EPHA5): > 10 µM

COc1ccc(Nc2nccc(N3CCC(NC(=O)c4cc5ccccc5s4)C3)n2)cc1 (stereo not shown) [GSK1379738]
Kd (DDR1): > 10 µM

Cc1ccc(NC(=O)Nc2ccccc2F)cc1-c1ccc(C(=O)Nc2ccncc2)cc1 [GSK1398477]
Kd (CSF1R): 2.6 µM | Kd (DDR1): 0.18 µM

COc1ccc(CSc2nnc(-c3ccc4nccn4c3)o2)cc1C(F)(F)F
Kd (CLK4): 0.13 µM
